Here are results for 39 sequences from article PMC7862700, “An all-to-all approach to the identification of sequence-specific readers for epigenetic DNA modifications on cytosine”.

In the first experiment the target is T1, ETV2 (Homo sapiens, UniProt O00321 1-342).
T1 sequence: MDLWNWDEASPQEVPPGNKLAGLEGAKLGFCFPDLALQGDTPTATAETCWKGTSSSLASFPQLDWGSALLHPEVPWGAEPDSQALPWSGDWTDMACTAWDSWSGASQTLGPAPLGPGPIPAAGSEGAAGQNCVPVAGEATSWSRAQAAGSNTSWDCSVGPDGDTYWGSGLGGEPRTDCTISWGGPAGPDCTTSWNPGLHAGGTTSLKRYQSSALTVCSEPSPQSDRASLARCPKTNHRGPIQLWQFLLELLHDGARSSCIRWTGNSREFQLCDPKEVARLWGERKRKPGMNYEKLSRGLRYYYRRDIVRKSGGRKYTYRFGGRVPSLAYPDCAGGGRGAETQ
The experiment in a line: DAPPL (digital affinity profiling via proximity ligation, sequencing); 10 mM Tris-HCl pH 7.5, 50 mM NaCl, 1 mM DTT, 4% glycerol, room temperature, 30 min; GST-TFs on glutathione beads, 16-mer random dsDNA library, 0.1% formaldehyde crosslink after washing; high values mean tight binding. Particulars: protein: recombinant; tags: N-terminal GST; dsDNA, one strand shown. A digest of the protocol: (§1)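 Binding signal is given per hexamer as its read frequency for a factor divided by its frequency in the tag-only sample. GST-fused human transcription factors were expressed in yeast, captured on glutathione beads, barcoded with DNA and pooled with that sample, then incubated with 200 nmole of a 16-mer random double-stranded DNA library in Tris/NaCl/DTT/glycerol buffer for 30 min at room temperature. The pools were then washed, crosslinked, proximity-ligated, amplified by PCR and sequenced on an Illumina NextSeq500.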
For ACTCTA, the binding signal was 1.41 fold enrichment (6-mer frequency, TF over GST control).
The same measure, in the same setting: under CCCTCC stands 1.32 fold enrichment (6-mer frequency, TF over GST control); under ATATTC, 1.22 fold enrichment (6-mer frequency, TF over GST control).
The same measure, in the same setting: under CGCTTA stands 1.1 fold enrichment (6-mer frequency, TF over GST control).
For ACGTTA, the binding signal was 1.28 fold enrichment (6-mer frequency, TF over GST control).
On the same count and under the same terms, under GCCTTT stands 1.53 fold enrichment (6-mer frequency, TF over GST control).
Still for that read-out and setting: the same measure for TTCGAG: 1.14 fold enrichment (6-mer frequency, TF over GST control); for CTGAGC: 1.37 fold enrichment (6-mer frequency, TF over GST control); for AATTCT: 1.4 fold enrichment (6-mer frequency, TF over GST control).
Same read-out and setting: under CCTGAA stands 1.47 fold enrichment (6-mer frequency, TF over GST control); under TAACTT, 1.59 fold enrichment (6-mer frequency, TF over GST control).
Take CTCATC: the binding signal is 1.45 fold enrichment (6-mer frequency, TF over GST control).
On to TCTCAT, for which the binding signal was 1.46 fold enrichment (6-mer frequency, TF over GST control).
Still for that read-out and setting: under TGATGA stands 1.33 fold enrichment (6-mer frequency, TF over GST control).
Still for that read-out and setting: under TTAAAT stands 1.25 fold enrichment (6-mer frequency, TF over GST control); under TTTCAA, 1.32 fold enrichment (6-mer frequency, TF over GST control); under ATATGG, 1.13 fold enrichment (6-mer frequency, TF over GST control).
On the same count and under the same terms, the same measure for ACTTGG: 1.15 fold enrichment (6-mer frequency, TF over GST control); for CACATT: 1.28 fold enrichment (6-mer frequency, TF over GST control); for TCCTGA: 1.66 fold enrichment (6-mer frequency, TF over GST control).

A further experiment deals with T2, ELF3 (Homo sapiens, UniProt P78545 1-371).
T2 sequence: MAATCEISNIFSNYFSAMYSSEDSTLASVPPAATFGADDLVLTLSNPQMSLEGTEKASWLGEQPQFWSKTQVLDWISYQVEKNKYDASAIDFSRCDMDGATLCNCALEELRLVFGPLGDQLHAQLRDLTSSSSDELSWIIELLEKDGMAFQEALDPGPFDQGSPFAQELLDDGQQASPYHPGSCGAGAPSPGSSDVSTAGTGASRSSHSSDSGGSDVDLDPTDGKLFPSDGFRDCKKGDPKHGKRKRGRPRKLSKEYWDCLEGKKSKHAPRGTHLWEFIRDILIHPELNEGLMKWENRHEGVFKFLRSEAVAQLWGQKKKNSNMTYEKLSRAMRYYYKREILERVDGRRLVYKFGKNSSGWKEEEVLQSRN
The experiment is described as above. The following applies: protein: recombinant; tags: N-terminal GST; dsDNA, one strand shown. A digest of the protocol:
as §1
With TTTGTG, the binding signal is 1.27 fold enrichment (6-mer frequency, TF over GST control).
On the same count and under the same terms, the same measure for AATTCA: 1.35 fold enrichment (6-mer frequency, TF over GST control).
Same read-out and setting: the same measure for TTGCTC: 1.29 fold enrichment (6-mer frequency, TF over GST control); for CTAAAC: 1.18 fold enrichment (6-mer frequency, TF over GST control); for TAGGCT: 1.1 fold enrichment (6-mer frequency, TF over GST control).
The same measure, in the same setting: under CCTCTG stands 1.73 fold enrichment (6-mer frequency, TF over GST control); under TGTCTA, 1.06 fold enrichment (6-mer frequency, TF over GST control); under TTCACC, 1.57 fold enrichment (6-mer frequency, TF over GST control).
Consider ATCTAC, for which the binding signal is 1.33 fold enrichment (6-mer frequency, TF over GST control).
Take CACTAT: the binding signal is 1.32 fold enrichment (6-mer frequency, TF over GST control).
The same measure, in the same setting: under TAATCC stands 1.22 fold enrichment (6-mer frequency, TF over GST control); under AAAGAT, 1.16 fold enrichment (6-mer frequency, TF over GST control); under CGTCTT, 1.56 fold enrichment (6-mer frequency, TF over GST control).
On the same count and under the same terms, the same measure for ACTGAA: 1.37 fold enrichment (6-mer frequency, TF over GST control).
On the same count and under the same terms, under CTCCGC stands 1.38 fold enrichment (6-mer frequency, TF over GST control).
Regarding CAACTC, the binding signal is 1.24 fold enrichment (6-mer frequency, TF over GST control).
Still for that read-out and setting: under TACAAT stands 1.36 fold enrichment (6-mer frequency, TF over GST control); under CCATCT, 1.34 fold enrichment (6-mer frequency, TF over GST control).
On the same count and under the same terms, the same measure for TCCCCG: 1.27 fold enrichment (6-mer frequency, TF over GST control); for ACTCTA: 1.36 fold enrichment (6-mer frequency, TF over GST control).
In the case of CCCTCC, the binding signal was 1.27 fold enrichment (6-mer frequency, TF over GST control).
Still for that read-out and setting: the same measure for ATATTC: 1.38 fold enrichment (6-mer frequency, TF over GST control); for CGCTTA: 1.29 fold enrichment (6-mer frequency, TF over GST control).
Still for that read-out and setting: the same measure for ACGTTA: 1.09 fold enrichment (6-mer frequency, TF over GST control); for GCCTTT: 1.38 fold enrichment (6-mer frequency, TF over GST control); for TTCGAG: 1.25 fold enrichment (6-mer frequency, TF over GST control).
As to CTGAGC, the binding signal is 1.16 fold enrichment (6-mer frequency, TF over GST control).
Same read-out and setting: under AATTCT stands 1.25 fold enrichment (6-mer frequency, TF over GST control); under CCTGAA, 1.21 fold enrichment (6-mer frequency, TF over GST control).
On the same count and under the same terms, under TAACTT stands 1.35 fold enrichment (6-mer frequency, TF over GST control); under CTCATC, 1.49 fold enrichment (6-mer frequency, TF over GST control); under TCTCAT, 1.32 fold enrichment (6-mer frequency, TF over GST control).
Still for that read-out and setting: under TGATGA stands 1.4 fold enrichment (6-mer frequency, TF over GST control).
Turning to TTAAAT, the binding signal is 1.22 fold enrichment (6-mer frequency, TF over GST control).
As to TTTCAA, the binding signal was 1.33 fold enrichment (6-mer frequency, TF over GST control).
As for ATATGG, the binding signal is 1.36 fold enrichment (6-mer frequency, TF over GST control).
Take ACTTGG: the binding signal was 1.36 fold enrichment (6-mer frequency, TF over GST control).
Still for that read-out and setting: under CACATT stands 1.43 fold enrichment (6-mer frequency, TF over GST control).
On the same count and under the same terms, under TCCTGA stands 1.39 fold enrichment (6-mer frequency, TF over GST control).
